Screening results: PubChem, National Center for Advancing Translational Sciences (NCATS)
IMPase Li inh: membrane-permeable IMPase blocker, potentiated with lithium; CHO-M1 cells, IP1 TR-FRET (IP-One), carbachol + lithium; Potency, µM (top dose mostly 59.4 µM), actives largely listed as inhibitors; 210,000 compounds, 0.35% hits; AID 1457; active = well fitted curve in the direction sought with a large enough effect; inconclusive = small, poorly fitted or top-dose-only effect, or another doubt; inactive = no such curve, though single readings can be large; an effect the other way counts as inactive or inconclusive;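 also: IP1 builds up when IMPase is blocked and the TR-FRET signal falls; nearly all actives have a fitted effect of over 50% in size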
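CHO cells stably expressing M1 receptor (2000/well) were cultured 16–30 h, then exposed to compounds with a small lithium addition for 30 min at 37C. IP1 was measured by TR-FRET competition; AC50 from Hill fits.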
PNC inhibitor: blocks assembly of the perinucleolar compartment; PC3M PTB-GFP, PNC prevalence imaging, 16 h; hits give low values; AID 2417; 140,000 compounds, 3.1% hits; activity change (PNC), negative = inhibition, % at 10 µM;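 active = readout at or below -70, meaning at least 70% loss of cells showing the perinucleolar compartment, a nuclear body marking cancer cells; inconclusive = readout between -30 and a set limit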
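Read-out is percentage of cells bearing a perinucleolar compartment, from automated 20x imaging of fixed, Hoechst-stained PC3M PTB-GFP cells. Cells were seeded 4 h, then exposed 16 h to compound (23 nl of library stock) in duplicate plates.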
12-hLO inh: blocks human 12-lipoxygenase activity; P18054; purified 12-hLO, xylenol orange hydroperoxide absorbance; Potency, µM (highest dose often 57.1 µM), actives largely listed as inhibitors; 150,000 compounds, 0.12% hits; AID 1452; active = well fitted curve in the direction sought with a large enough effect; inconclusive = small, poorly fitted or top-dose-only effect, or another doubt; inactive = no such curve, though single readings can be large; an effect the other way counts as inactive or inconclusive; also: nearly all actives have a fitted effect of over 55% in size
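Hydroperoxide formation by human 12-lipoxygenase from 40 uM arachidonic acid was followed colorimetrically via ferric-xylenol orange complex, using the 573/405 nm absorbance ratio. Enzyme concentration was 150 nM, with 30 min reaction at room temperature.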
ALDH1A1 inh: blocks purified human ALDH1A1 activity. Purified ALDH1A1, NADH fluorescence, propionaldehyde substrate. P00352. 220,000 compounds, 7.3% hits. Potency, µM (doses to about 75.3 µM), most hits filed as inhibitors
IMPase inh: membrane-permeable compound that blocks inositol monophosphatase | AID 901 | inhibition (IP1 accumulation), % at 46.1 µM | 120,000 tested, under 10 active | CHO-M1 cells, IP1 accumulation, HTRF TR-FRET ratio; active = well fitted curve in the direction sought with a large enough effect in the signal ratio, not every such curve was filed as active; inconclusive = small, poorly fitted or top-dose-only effect, or a change in a side signal; inactive = no such curve, though single readings can be large or run the other way; the % refers to the signal ratio;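 also: cells stimulated with carbachol in lithium chloride buffer; higher means more IMPase inhibition seen as more IP1 and lower FRET ratio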
Target sequence (P97697 whole entry, looked up): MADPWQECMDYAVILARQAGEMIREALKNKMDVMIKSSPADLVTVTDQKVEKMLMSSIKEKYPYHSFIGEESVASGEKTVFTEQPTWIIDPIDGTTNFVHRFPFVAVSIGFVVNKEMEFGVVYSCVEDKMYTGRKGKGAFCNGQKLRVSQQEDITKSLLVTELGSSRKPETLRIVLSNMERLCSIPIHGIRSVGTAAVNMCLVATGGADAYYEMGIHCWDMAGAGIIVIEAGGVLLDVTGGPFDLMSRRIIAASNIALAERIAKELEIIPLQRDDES
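The IP-One HTRF competitive assay in carbachol-stimulated CHO-M1 cells quantifies cellular IP1. Compounds spanned up to 46 uM final, and activity is expressed as AC50 from concentration-response fits of the ratio and donor data.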
HPGD inh: HPGD (human) dehydrogenase inhibition. 150,000 compounds, 4.3% hits. AID 894. P15428. Potency, µM, usual class: inhibitors. purified HPGD, NADH fluorescence kinetic, PGE2 substrate
Target sequence (P15428 whole entry, looked up): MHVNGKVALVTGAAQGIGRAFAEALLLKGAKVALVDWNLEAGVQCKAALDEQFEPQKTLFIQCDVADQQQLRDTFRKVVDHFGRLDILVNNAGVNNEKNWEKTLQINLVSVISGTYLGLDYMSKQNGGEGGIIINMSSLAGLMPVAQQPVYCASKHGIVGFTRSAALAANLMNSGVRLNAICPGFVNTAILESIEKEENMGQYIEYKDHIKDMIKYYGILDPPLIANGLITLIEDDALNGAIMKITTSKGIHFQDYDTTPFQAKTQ
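20 nM HPGD preincubated 15 min at room temperature with compound in 50 mM Tris-HCl pH 8, 0.01% Tween 20. Started with 1 mM NAD+ and 30 uM prostaglandin E2; NADH fluorescence (360/450 nm) read 5 times over 30-s intervals, last minus first.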
Hits are given with their value; - = inactive; ? = inconclusive; . = no result given; ! = repeats disagree; [ ] = another dose, or the depositor's remark. Most compounds without a hit are left out; they make up all but 11% or so of the library. Unless noted, calls follow the shape of the dose curve; as a rule, active = well fitted inhibition curve with a large enough effect (not every such curve was filed as active); inconclusive = small, poorly fitted or top-dose-only effect, or another doubt; inactive = no such curve, though single readings can be large or run the other way.

SMILES	IMPase Li inh	PNC inhibitor	12-hLO inh	ALDH1A1 inh	IMPase inh	HPGD inh
COc1ccc(N/C=C2\CCc3ccccc3C2=O)cc1	-	.	.	?	.	.
CN1c2ccsc2/C(=N/Nc2ccc(F)cc2)CS1(=O)=O	-	.	.	-	.	.
COCCn1cc(C(=O)NCCCN2CCC(C)CC2)c2c3ccccc3n(C)c2c1=O	-	-	-	?	-	?
O=C(Nc1nc2ccc(S(=O)(=O)N3CCCCC3)cc2s1)c1ccncc1	-	-	-	?	-	-
Nc1ncnc2c1ncn2[C@@H]1O[C@H](COP(=O)(O)OP(=O)(O)OP(=O)(O)OP(=O)(O)OC[C@@H]2O[C@H](n3cnc4c(N)ncnc43)[C@@H](O)[C@@H]2O)[C@H](O)[C@H]1O	-	.	.	-	.	-
Cc1ccc(C(=O)CSc2nc(C(C)C)nc3ccccc23)cc1	-	.	.	28.2µM	.	.
O=[N+]([O-])c1c(NCCCO)cc(Sc2nc3ccccc3s2)c2nonc12	-	-	-	16µM	-	2.8µM
CC(C)(C)C(=O)[C@@H]1[C@@H]2C(=O)N(C3CCCCC3)C(=O)[C@@H]2[C@H]2c3ccccc3C=CN12	-	?	-	20µM	-	?
COc1cc(CNCCc2c[nH]c3ccccc23)cc(Cl)c1OCC(N)=O	-	.	.	15.8µM	.	.
Cn1nc(C(=O)NCc2ccccc2)c2ccccc2c1=O	-	-	-	20µM	-	-
O=C(N/N=C\c1ccc([N+](=O)[O-])s1)c1cncc(Br)c1	-	-102.3	-	-	.	-
O=C(c1cn(-c2ccccc2)nc1-c1ccc(Br)cc1)N1CCOCC1	-	-114	-	-	.	-
CCCC(=O)O[C@]1(C(=O)CO)CCC2[C@@H]3CCC4=CC(=O)CC[C@]4(C)C3C(O)C[C@]21C (some centres undefined)	-	.	-	-	.	-
CCOc1ccc(NS(=O)(=O)c2ccc3c(c2)CCN3C(=O)CCC(=O)O)cc1	-	-	-	-	-	-
Cc1ccc(NC(=O)CCNS(=O)(=O)c2cccc3nonc23)cc1	-	-	-	?	-	-
COc1ccc(S(=O)(=O)NNC(N)=S)cc1	-	.	.	?	.	.
O=C(C/C(=N/O)c1ccccc1O)C(F)F	-	-	-	-	-	16µM
COc1ccccc1NS(=O)(=O)c1cc(Cl)ccc1OC	-	-114	-	-	-	-
Cc1cc(C(F)F)n2nc(C(=O)Nc3sc4c(c3C#N)CCC(C)C4)nc2n1 (centres undefined)	-	-	-	?	-	-
CCCCCCN(CCCCCC)C(=O)Cc1c(-c2ccc(Cl)cc2)[nH]c2ccc(Cl)cc12	-	.	-	?	-	?
CNC(=O)C1CC(=O)N/C(=N/N=C(\C)c2cccs2)S1 (centres undefined)	-	-	-	-	-	-
CO[C@H]1COC(=O)[C@H](C)NC(=O)C/C=C\[C@@H](C)[C@@H](NS(=O)(=O)c2ccc(C)cc2)COC(=O)C/C=C\[C@@H]1C	.	.	.	-[13.5 µM]	.	.
CCSc1ccc2cc(OC)ccc2[n+]1CC	-	.	.	?	.	.
O=C(NC(=S)Nc1ccc2c(c1)C(=O)c1ccccc1C2=O)c1ccc(F)cc1	-	-	-	11.2µM	.	-
O=C(O)c1cccnc1SC1CC(=O)N(c2cccc(C(F)(F)F)c2)C1=O (centres undefined)	-	-	-	13µM	-	-
SMILES	IMPase Li inh	PNC inhibitor	12-hLO inh	ALDH1A1 inh	IMPase inh	HPGD inh
Cc1cc(C)c(S(=O)(=O)/N=C2/C=C(Sc3ncn[nH]3)C(=O)c3ccccc32)cc1C	-	?	-	1.78µM	.	0.891µM
CC(NC(=O)Nc1ccc(Cl)c(Cl)c1)C(c1ccccc1)N1CCOCC1 (centres undefined)	-	-	-	?	-	-
CCSc1nc(-c2ccccc2)nc(C(Cl)Cl)n1	-	-	-	-	-	-
C[n+]1c2n(c3ccccc31)N=C(c1ccc(Br)cc1)CS2	-	-	-	18µM	-	-
COc1ccc(N2C(=O)C3C(c4ccc(C(=O)O)cc4)NC(Cc4ccccc4)(C(=O)O)C3C2=O)c([N+](=O)[O-])c1 (centres undefined)	-	.	.	11.2µM	.	.
C#Cc1ccc([C@H]2C=C(C(=O)O)O[C@@H](OCc3ccc(CO)cc3)C2)cc1	-	.	.	-	.	.
COc1ccc(C(=O)N2CCC(C(=O)Nc3ccc(Cl)cc3)CC2)cc1	.	.	.	.	-	.
CCc1ccc(NC(=O)Cn2c3[n+](c4c(F)c(F)ccc42)CCCCC3)cc1	-	.	.	10µM	.	.
O=C(O)c1ccc(F)c(S(=O)(=O)Nc2cccc(F)c2)c1	.	.	-	-	.	-
CCOC(=O)c1csc(NC(=O)CSc2nnnn2-c2ccc3c(c2)OCCO3)n1	-	-88	-	-	?	-
COc1ccc(N(C)S(=O)(=O)c2cccc(C(=O)N(C)Cc3ccc(C)o3)c2)cc1	-	.	.	10µM	.	.
CCOC(=O)c1c(-c2ccc(Br)cc2)csc1NC(=O)c1ccc(C(C)(C)C)cc1	.	.	.	.	-	.
Cn1c(N)c(C(=O)COC(=O)Cn2cc(C(F)(F)F)ccc2=O)c(=O)n(C)c1=O	-	?	-	-	-	16µM
Cc1cccc(NC(=O)CSc2ccc(-c3ccccn3)nn2)c1C	-	.	.	-	.	.
O=C1NC2c3ccccc3C(=O)N2c2c1cnn2-c1ccccc1 (centres undefined)	-	-100	-	?	-	-
CCCCNC(=O)/C=C1\Sc2ccccc2NC1=O	-	-	-	-	.	18µM
COc1cccc(C(=O)Nc2cccc(C(C)=O)c2)c1	-	-	-	?	.	-
CCCC(=O)OCCNc1cc(SCc2ccco2)c2nonc2c1[N+](=O)[O-]	-	-	-	4.47µM	-	?
CC(C)c1[nH]nc2c1C(c1cccnc1)C(C#N)=C(N)O2 (centres undefined)	-	-	-	8.9µM	-	-
CCOC(=O)c1ccc(NC(=O)Cn2ncc(Cl)c(Cl)c2=O)cc1	-	-	-	28µM	.	-
COc1ccc(C(C)=O)cc1CSCCC(=O)O	-	-	-	-	-	28.2µM
Cc1sc2nc(COC(=O)c3ccc(N4CCCC4)c([N+](=O)[O-])c3)[nH]c(=O)c2c1C	-	-	-	18µM	-	-
CCOC(=O)c1c(C)[nH]c(C(=O)COC(=O)CSC)c1C	-	-85	-	-	-	-
O=c1c2ccccc2nc(-c2ccccc2)n1Cc1ccc(Cl)cc1	-	-	-	6.3µM	-	-
COc1ccc(C)cc1S(=O)(=O)Nc1ccc(F)c(Cl)c1	-	?	-	-	-	28µM
Cn1cc(-c2nc3cnc(OCc4ccccc4)nc3n(CCC#N)c2=O)c2ccccc21	-	.	.	-	.	.
C[C@@H](C(=O)NCC1CC1)[C@H]1C[C@]1(C)[C@H](NC(=O)OCc1ccccc1)c1ccccc1	-	-	-	17.8µM	.	-
COc1cccc([C@@H]2Oc3ccc(Br)cc3C[C@H]2OC(=O)Nc2ccc(C)c(Br)c2)c1	-	.	.	-	.	-
CCN1CCN(CCOc2cccc(Cl)c2Cl)CC1	-	.	.	8.9µM	.	.
